Active and inactive are the calls of the source. Unless noted, no rule for the calls is given here.
Experiments:
[1] = system: Wnt5a (protein binding on small-molecule microarray); assay: small molecules binding Wnt5a protein – biophysical, small-molecule microarray, 635/667 nm fluorescence, primary screen (AID 1142); details: 635 nm fluorescence, higher = more signal;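 also: fluorescence read at 667 nm with signal to noise per printed feature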
[2] = ATP-based viability of Huh7 replicon cells – cell-based, CellTiter-Glo luminescence, basal, 48 h, cytotoxicity control for HCV replication inhibitor project, primary screen (AID 1143); details: higher = more signal, called active from +8 up or from −8 down;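 also: Huh7 hepatoma cells carrying a hepatitis C replication reporter with no stimulus; test concentration not given here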
[3] = Pseudomonas biofilm growth suppression – PAO1 strain, BacTiter-Glo luminescence, LB-PBS, primary screen (AID 1144); details: P. aeruginosa PAO1 biofilm, 12 h, higher = more signal
[4] = basal CRE-LacZ reporter activity in PC12 – cell-based, unstimulated, primary screen (AID 1145); details: no forskolin, luminescence, 4.5 h, higher = more signal, called active from +8 up or from −8 down
[5] = forskolin-driven CRE-LacZ activity in PC12 – cell-based, CRE-LacZ reporter, forskolin-stimulated, primary screen (AID 1146); details: luminescence, 4.5 h, higher = more signal, called active from +8 up or from −8 down;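 also: PC12 cells with 6xCRE LacZ reporter stimulated by forskolin 10 µM; beta-galactosidase reporter signal reflecting CREB driven transcription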
[6] = target: Streptavidin (Streptomyces avidinii) (UniProt P22629); assay: compounds binding control protein streptavidin – biophysical, small-molecule microarray, 635/667 nm fluorescence, artefact control for SMM compound annotation, primary screen (AID 1147); details: higher = more signal;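 also: signal reflects streptavidin binding to arrayed compounds as a control protein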
[7] = probe aInhba binding on compound microarray – biochemical, small-molecule microarray, 635/667 nm fluorescence, primary screen (AID 1148); details: higher = more signal;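 also: score merges 667nm spot fluorescence with signal-to-noise for antibody binding to printed compounds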
Torsin-1A (Homo sapiens) [8] = target: Torsin-1A (Homo sapiens) (UniProt O14656); assay: TOR1A wild-type binding on microarray – cell lysate, small-molecule microarray, lysate, 635/667 nm, primary screen (AID 1149); details: COS7 hTOR1A-WT lysate, 635 nm fluorescence, higher = more signal
Torsin-1A (Homo sapiens) [9] = target: Torsin-1A (Homo sapiens) (UniProt O14656); assay: torsin A mutant lysate binding on microarrays – cell lysate, small-molecule microarray, COS7 lysate, 635/667 nm fluorescence, primary screen (AID 1150); details: COS7 hTOR1A mutant lysate, 635 nm fluorescence, higher = more signal;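 also: score pools 667 nm emission and signal to noise measuring lysate protein binding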
[10] = system: Sonic hedgehog protein (Shh); assay: Sonic hedgehog microarray binding compounds – biochemical, small-molecule microarray, 635/667 nm fluorescence, primary screen (AID 1151); details: 635 nm fluorescence, higher = more signal;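 also: Shh protein binding to compounds spotted on small-molecule microarray slides; score combines spot fluorescence intensity with signal-to-noise across triplicate slides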
[11] = optical density shifts of acrAB sulA E. coli – strain DRC41, OD650, 48 h, E. coli filamentation inducer project, primary screen (AID 1152); details: higher = more signal, called active from +8 up or from −8 down;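 also: E. coli MC1000 strain DRC41 lacking acrAB efflux pump and sulA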
[12] = probe aLefty1 binding on compound microarray – biochemical, small-molecule microarray, 635/667 nm fluorescence, primary screen (AID 1153); details: higher = more signal;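 also: score merges spot fluorescence with signal-to-noise ratio from the scanned slide images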
[13] = plasmodial surface anion channel blockers, osmotic lysis – cell-based, P. falciparum Indochina, OD700, 1 h, primary screen (AID 1154); details: P. falciparum Indochina infected RBC osmotic lysis, higher = more signal, called active from +8 up or from −8 down
[14] = plasmodial surface anion channel blockers, osmotic lysis – cell-based, P. falciparum Indochina, OD700, 2 h, primary screen (AID 1155);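 also: lysis reports solute entry through the parasite surface anion channel PSAC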; details: P. falciparum Indochina infected erythrocytes, higher = more signal, called active from +8 up or from −8 down
[15] = changes in parasitized red cell lysis, either direction – P. falciparum Indochina, OD700, 3 h, PSAC antagonist project, primary screen (AID 1156); details: P. falciparum-infected erythrocytes, osmotic lysis, higher = more signal, called active from +8 up or from −8 down
[16] = plasmodial surface anion channel blockers, osmotic lysis – cell-based, P. falciparum Indochina, OD700, 18 h, primary screen (AID 1157); details: P. falciparum Indochina infected erythrocytes, osmotic lysis OD700, 18 h; higher = more signal, called active from +8 up or from −8 down
[17] = S6 kinase pathway phospho-S6 level changes – cell-based, A549, cytoblot, luminescence, serum-stimulated, primary screen (AID 1158); details: 5 h, higher = more signal;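 also: serum-stimulated A549 lung adenocarcinoma cells; signal is phosphorylated S6 detected by cytoblot immunostaining with HRP secondary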
[18] = target: NADPH oxidase 2 (Homo sapiens) (UniProt P04839); assay: compounds shifting NOX2 Amplex Red fluorescence – cell-based, HEK293-NOX2, PMA-stimulated, NOX inhibitor project, primary screen (AID 1159); details: 45 min, higher = more signal, called active from +8 up or from −8 down; also: test concentration not given here
[19] = target: NADPH oxidase 4 (Homo sapiens) (UniProt Q9NPH5); assay: compounds shifting NOX4 Amplex Red fluorescence – cell-based, HEK293-NOX4, tetracycline-induced, NOX inhibitor project, primary screen (AID 1160); details: HEK293-NOX4, Amplex Red H2O2 fluorescence, 45 min; higher = more signal, called active from +8 up or from −8 down
[20] = target: NADPH oxidase 5 (Homo sapiens) (UniProt Q96PH1); assay: compounds shifting NOX5 Amplex Red fluorescence – cell-based, HEK293-NOX5, NOX inhibitor project, primary screen (AID 1161); details: HEK293-NOX5, ionomycin, 45 min, higher = more signal
NADPH oxidase 5 (Homo sapiens), sequence (Q96PH1 whole entry, looked up): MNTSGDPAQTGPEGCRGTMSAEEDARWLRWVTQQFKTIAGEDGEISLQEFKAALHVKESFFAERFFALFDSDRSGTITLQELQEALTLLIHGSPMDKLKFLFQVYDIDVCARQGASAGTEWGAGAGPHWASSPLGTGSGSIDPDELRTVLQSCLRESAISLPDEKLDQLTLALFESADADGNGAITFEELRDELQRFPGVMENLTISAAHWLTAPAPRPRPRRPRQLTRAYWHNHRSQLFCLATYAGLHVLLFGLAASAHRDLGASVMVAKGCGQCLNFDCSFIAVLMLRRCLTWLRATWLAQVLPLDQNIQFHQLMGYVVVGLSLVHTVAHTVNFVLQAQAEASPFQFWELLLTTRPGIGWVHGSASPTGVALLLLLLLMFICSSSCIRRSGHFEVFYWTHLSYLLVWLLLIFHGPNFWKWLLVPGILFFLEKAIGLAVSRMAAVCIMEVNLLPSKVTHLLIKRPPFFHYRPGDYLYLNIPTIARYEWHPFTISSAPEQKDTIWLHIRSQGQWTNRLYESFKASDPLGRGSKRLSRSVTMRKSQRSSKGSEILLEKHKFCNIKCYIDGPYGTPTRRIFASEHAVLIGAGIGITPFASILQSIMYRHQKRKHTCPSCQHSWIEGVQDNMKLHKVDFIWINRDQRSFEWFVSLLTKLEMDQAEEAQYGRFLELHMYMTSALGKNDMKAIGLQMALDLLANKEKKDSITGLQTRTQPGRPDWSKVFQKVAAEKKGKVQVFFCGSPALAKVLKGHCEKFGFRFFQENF

Torsin-1A (Homo sapiens), sequence (O14656 whole entry, looked up): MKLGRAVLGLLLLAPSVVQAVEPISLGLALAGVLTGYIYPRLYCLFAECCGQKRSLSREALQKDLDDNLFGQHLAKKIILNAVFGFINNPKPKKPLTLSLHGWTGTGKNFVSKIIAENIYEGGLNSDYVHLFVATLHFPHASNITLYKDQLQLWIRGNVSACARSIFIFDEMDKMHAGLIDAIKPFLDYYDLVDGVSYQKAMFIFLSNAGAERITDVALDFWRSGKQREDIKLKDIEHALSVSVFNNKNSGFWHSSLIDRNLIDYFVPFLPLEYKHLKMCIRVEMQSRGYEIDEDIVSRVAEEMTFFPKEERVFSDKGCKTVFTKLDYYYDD
NADPH oxidase 2 (Homo sapiens), sequence (P04839 whole entry, looked up): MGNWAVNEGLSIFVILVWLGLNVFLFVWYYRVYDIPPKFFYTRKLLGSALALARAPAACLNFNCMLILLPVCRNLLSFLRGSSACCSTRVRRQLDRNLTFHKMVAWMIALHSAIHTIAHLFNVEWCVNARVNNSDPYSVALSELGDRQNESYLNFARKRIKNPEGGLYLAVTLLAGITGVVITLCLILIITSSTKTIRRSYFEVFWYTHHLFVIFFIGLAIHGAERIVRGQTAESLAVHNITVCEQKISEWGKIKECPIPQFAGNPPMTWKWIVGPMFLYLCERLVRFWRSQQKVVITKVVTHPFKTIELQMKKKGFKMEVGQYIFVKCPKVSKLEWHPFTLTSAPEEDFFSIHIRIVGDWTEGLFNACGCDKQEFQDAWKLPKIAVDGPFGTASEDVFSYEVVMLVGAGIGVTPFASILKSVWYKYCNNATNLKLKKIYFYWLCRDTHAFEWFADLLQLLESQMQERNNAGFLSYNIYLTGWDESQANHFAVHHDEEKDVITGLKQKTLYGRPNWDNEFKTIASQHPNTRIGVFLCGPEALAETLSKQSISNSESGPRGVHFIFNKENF
Streptavidin (Streptomyces avidinii), sequence (P22629 whole entry, looked up): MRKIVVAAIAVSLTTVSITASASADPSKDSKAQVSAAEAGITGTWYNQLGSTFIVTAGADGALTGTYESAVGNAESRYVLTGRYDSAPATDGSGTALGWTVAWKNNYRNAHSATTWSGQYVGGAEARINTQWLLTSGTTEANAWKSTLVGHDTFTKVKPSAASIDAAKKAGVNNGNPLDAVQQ
NADPH oxidase 4 (Homo sapiens), sequence (Q9NPH5 whole entry, looked up): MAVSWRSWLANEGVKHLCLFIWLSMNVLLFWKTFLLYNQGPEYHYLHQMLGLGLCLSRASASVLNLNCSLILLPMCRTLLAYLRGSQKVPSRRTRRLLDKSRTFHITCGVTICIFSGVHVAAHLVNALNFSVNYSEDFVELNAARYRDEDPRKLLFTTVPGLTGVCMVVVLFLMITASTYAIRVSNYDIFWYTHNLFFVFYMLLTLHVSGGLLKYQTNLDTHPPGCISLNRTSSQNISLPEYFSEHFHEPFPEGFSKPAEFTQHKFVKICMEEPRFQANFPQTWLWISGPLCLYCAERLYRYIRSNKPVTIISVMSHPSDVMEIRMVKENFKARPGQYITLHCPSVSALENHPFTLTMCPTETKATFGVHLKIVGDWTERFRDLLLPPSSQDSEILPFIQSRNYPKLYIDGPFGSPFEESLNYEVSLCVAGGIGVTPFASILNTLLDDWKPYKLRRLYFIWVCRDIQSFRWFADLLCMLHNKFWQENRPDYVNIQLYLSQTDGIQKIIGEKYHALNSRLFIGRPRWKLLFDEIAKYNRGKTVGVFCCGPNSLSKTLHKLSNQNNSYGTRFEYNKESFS

SMILES	composite z-score [1]	z-score [2]	z-score [3]	z-score [4]	z-score [5]	composite z-score [6]	composite z-score [7]	composite z-score (Torsin-1A (Homo sapiens) [8])	composite z-score (Torsin-1A (Homo sapiens) [9])	composite z-score [10]	z-score [11]	composite z-score [12]	z-score [13]	z-score [14]	z-score [15]	z-score [16]	z-score [17]	z-score [18]	z-score [19]	z-score [20]
CCC1=C2CN(Cc3ccccc3Br)[C@@H]([C@@H](O)Cc3ccccc3)C2C=CCC1 (stereo not given in full)	0.0361	-5.22 (inactive)	-0.709 (inactive)	2.12 (inactive)	4.84 (inactive)	0.721	-0.105	0.476	0.212	0.675	0.625 (inactive)	-0.101	4.02 (inactive)	-0.96 (inactive)	-0.115 (inactive)	-1.8 (inactive)	1.56	-0.306 (inactive)	-4.86 (inactive)	-4.65
COc1cc(CO)cc(I)c1O[C@H]1C=C(C(=O)NCCO)C[C@@H](N(CC2CCCCC2)C(=O)c2cc3ccccc3oc2=O)[C@@H]1O	0.159	-0.0365 (inactive)	-0.143 (inactive)	1.13 (inactive)	-1.27 (inactive)	0.745	-0.0332	0.0653	0.0077	0.568	2.01 (inactive)	-0.0969	2.5 (inactive)	0.718 (inactive)	1.18 (inactive)	0.207 (inactive)	-0.0608	-0.289 (inactive)	1.3 (inactive)	0.647
C=C[C@H](OC)[C@@H](OC(=O)Nc1ccc(SC)cc1)c1ccc(O)c(F)c1	0.418	-0.731 (inactive)	-0.782 (inactive)	5.83 (inactive)	-0.362 (inactive)	-0.174	-0.0695	0.373	0.23	1.6	0.738 (inactive)	0.0043	25.5 (active)	8.06 (active)	1.83 (inactive)	-0.016 (inactive)	0.461	-2.96 (inactive)	-1.66 (inactive)	-1.06
NC(=O)NCC#Cc1ccc2c(c1)[C@]1(C(=O)N2)[C@H](c2ccccc2OCCO)N2[C@H](c3ccccc3)[C@H](c3ccccc3)OC(=O)[C@H]2[C@@H]1C(=O)N1CCN(c2ncccn2)CC1	-0.186	-4.21 (inactive)	-0.681 (inactive)	-0.0515 (inactive)	0.889 (inactive)	0.182	-0.0762	0.0759	0.272	0.831	2.11 (inactive)	0.445	3.42 (inactive)	0.449 (inactive)	0.229 (inactive)	-1.44 (inactive)	2.08	1.09 (inactive)	0.958 (inactive)	-0.596
CCOC(=O)C[C@H]1[C@H](OC(=O)c2ccccc2-c2ccccc2)[C@@H](NC(=O)c2ccc(-c3ccccc3)cc2)c2cc(OCCCO)ccc2N1C(=O)Cc1ccc(OC)cc1	0.17	0.132 (inactive)	0.846 (inactive)	2.3 (inactive)	0.41 (inactive)	0.0511	0.038	-0.153	1.02	0.56	-0.866 (inactive)	-0.147	17.3 (active)	2.83 (inactive)	-0.405 (inactive)	0.575 (inactive)	0.111	0.155 (inactive)	1.22 (inactive)	1.21
CCC#CCN(Cc1ccccc1Br)[C@H](/C=C/c1ccccc1)[C@@H](O)Cc1ccccc1	-0.659	-1.45 (inactive)	0.282 (inactive)	2.94 (inactive)	0.272 (inactive)	-0.312	-0.179	-0.586	-0.542	-1.18	0.625 (inactive)	-0.0035	1.79 (inactive)	1.15 (inactive)	-0.696 (inactive)	0.475 (inactive)	-0.218	-0.267 (inactive)	0.0785 (inactive)	-0.41
CC[C@H]1C2=C3C(CC[C@H]4C(OC)OC[C@](C)([C@@H]34)N(C(=O)OC(C)(C)C)C2)C(CO)C1CO (stereo not given in full)	0.647	-1.06 (inactive)	1.01 (inactive)	-0.182 (inactive)	0.385 (inactive)	3.17	0.34	0.295	1.87	-0.623	-0.36 (inactive)	0.631	-0.51 (inactive)	-0.909 (inactive)	-0.337 (inactive)	-2.25 (inactive)	1.59	-0.108 (inactive)	-0.269 (inactive)	-2.77
C=C(C)[C@@H]1CC=C(C(O)C2C=CC3C(=O)NC(=O)C3N2Nc2ccccn2)CC1 (stereo not given in full)	0.742	0.715 (inactive)	-0.555 (inactive)	-0.14 (inactive)	0.621 (inactive)	0.717	0.093	1.1	0.705	2.28	-1.56 (inactive)	0.497	0.671 (inactive)	0.613 (inactive)	0.0385 (inactive)	0.876 (inactive)	-1.11	-1.02 (inactive)	-2.89 (inactive)	-2.69

Source: PubChem BioAssay
